PubChem BioAssay (EPA / NIEHS)
Where “and” joins values, the source holds several entries; their conditions need not be identical. Equal entries are not always repeated. The source holds several records for some structures; these can differ, active in one and inactive in another. Calls of active or inactive are those of the source. How the source made its calls: active means hit-call score of the fitted dose curve at least 0.9, where 1 is the maximum; inactive means score below 0.9.

Test: APR_HepG2_StressKinase_72hr: Apredica 72-hour HepG2 Assay for Stress Kinase (AID 2282921)
Conditions: HepG2 stress kinase (phospho-c-Jun) imaging, actives raise or lower the signal
In short: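 After a 72 h compound treatment spanning 0.39 to 200 uM, formaldehyde-fixed cells are labelled for phosphorylated c-Jun and nuclei, imaged by automated fluorescence microscopy, and activity is fitted in both directions relative to DMSO controls.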

Row | Structure (SMILES) | outcome | AC50
1 | C#C[C@]1(O)CC[C@H]2[C@@H]3CCc4cc(O)ccc4[C@H]3CC[C@@]21C | inactive | 
2 | O=C(c1ccc(OCCN2CCCCC2)cc1)c1c(-c2ccc(O)cc2)sc2cc(O)ccc12 | inactive | 
3 | C[C@]12CC[C@@H]3c4ccc(O)cc4CC[C@H]3[C@@H]1CC[C@@H]2O | inactive | 
4 | CC/C(=C(\c1ccccc1)c1ccc(OCCN(C)C)cc1)c1ccccc1 |  | 63.4 µM (active) and 100 µM (active)

Test: APR_HepG2_StressKinase_24hr: Apredica 24-hour HepG2 Assay for Stress Kinase (AID 2282922)
Conditions: HepG2 stress kinase (phospho-c-Jun) imaging, actives raise or lower the signal
In short: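 After 24 hr compound treatment (up to 200 uM, final DMSO 0.5% v/v), HepG2 cells are fixed and multiplex-labeled; phospho-c-Jun intensity is captured by high-content fluorescence imaging and analyzed relative to DMSO.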

Row | Structure (SMILES) | outcome | AC50
5 | C#C[C@]1(O)CC[C@H]2[C@@H]3CCc4cc(O)ccc4[C@H]3CC[C@@]21C | inactive | 
6 | O=C(c1ccc(OCCN2CCCCC2)cc1)c1c(-c2ccc(O)cc2)sc2cc(O)ccc12 | inactive | 
7 | C[C@]12CC[C@@H]3c4ccc(O)cc4CC[C@H]3[C@@H]1CC[C@@H]2O | inactive | 
8 | CC/C(=C(\c1ccccc1)c1ccc(OCCN(C)C)cc1)c1ccccc1 | inactive | 32.1 µM (active)

Test: APR_HepG2_p53Act_72hr: Apredica 72-hour HepG2 Assay for p53 Activation (AID 2282923);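 further: average cellular p53 protein immunofluorescence intensity in HepG2 cells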
Conditions: high-content imaging, actives raise or lower the signal
In short: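 Imaging-based endpoint: after 72 hr compound exposure (up to 200 uM, 0.5% DMSO), fixed and permeabilized monolayers were labelled with anti-p53 antibody and imaged; signal change in either direction was fitted relative to DMSO controls.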

Row | Structure (SMILES) | AC50 | outcome
9 | C#C[C@]1(O)CC[C@H]2[C@@H]3CCc4cc(O)ccc4[C@H]3CC[C@@]21C | 28.5 µM (active) | 
10 | O=C(c1ccc(OCCN2CCCCC2)cc1)c1c(-c2ccc(O)cc2)sc2cc(O)ccc12 |  | inactive
11 | C[C@]12CC[C@@H]3c4ccc(O)cc4CC[C@H]3[C@@H]1CC[C@@H]2O | 25.6 µM (active) | 
12 | CC/C(=C(\c1ccccc1)c1ccc(OCCN(C)C)cc1)c1ccccc1 | 6.04 µM (active) | inactive

Test: APR_HepG2_MitoMass_72hr: Apredica 72-hour HepG2 Assay for Mitochondrial Mass (AID 2282924);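 further: MitoTracker Red CMXRos stain intensity per cell imaged as mitochondrial mass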
Conditions: high-content imaging, actives raise or lower the signal
In short: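 Steps: treat HepG2 72 hr (0.39–200 uM, duplicate wells); load MitoTracker Red CMXRos, 250 nM, 30 min; fix with 3.7% formaldehyde, permeabilise with 0.5% Triton X-100; capture images, nuclei via Hoechst 33342; fit bidirectionally against DMSO.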

Row | Structure (SMILES) | outcome | AC50
13 | C#C[C@]1(O)CC[C@H]2[C@@H]3CCc4cc(O)ccc4[C@H]3CC[C@@]21C | inactive | 
14 | O=C(c1ccc(OCCN2CCCCC2)cc1)c1c(-c2ccc(O)cc2)sc2cc(O)ccc12 | inactive | 
15 | C[C@]12CC[C@@H]3c4ccc(O)cc4CC[C@H]3[C@@H]1CC[C@@H]2O | inactive | 
16 | CC/C(=C(\c1ccccc1)c1ccc(OCCN(C)C)cc1)c1ccccc1 | inactive | 152 µM (active)
